Pol eta inh – qHTS for Inhibitors of Polymerase Eta | DNA polymerase eta (Homo sapiens), Q9Y253 | recombinant Pol eta, fluorescent DNA replication assay | Potency, µM (titrated, usually from 114 µM), for the others: at the highest dose activity change, negative = inhibition, usual class: inhibitors | hit rate 1.2% among 390,000; note: % is set by controls: 0 for no effect and ±100 for the full control effect
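Pol eta (10 nM) was preincubated with compounds for 15 min at room temperature, after which fluorescent replication substrate (50 nM final) was added to start the reaction. Fluorescence was read kinetically at 0 and 10 min.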
Pol kappa inh – qHTS for Inhibitors of Polymerase Kappa. DNA polymerase kappa (Homo sapiens), Q9UBT6. purified Pol kappa, fluorescent DNA synthesis assay, 10 min. Potency, µM (highest dose often 107 µM), inactives show top-dose activity, negative = inhibition, actives largely listed as inhibitors. hit rate 0.53% among 400,000; note: % is set by controls: 0 for no effect and ±100 for the full control effect
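10 nM Pol kappa preincubated 15 min at room temperature with compounds, then reaction started with substrate at 50 nM final. Fluorescence read kinetically at 0 and 10 min; buffer-only wells served as negative control.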
TDP1 inh – qHTS Assay for Inhibitors of Tyrosyl-DNA Phosphodiesterase (TDP1) | AID 485290, 2010 | Tyrosyl-DNA phosphodiesterase 1 (Homo sapiens), Q9NUW8 | Potency, µM (series often up to 130 µM), inactives show at the highest dose activity change, negative = inhibition, usual class: inhibitors | recombinant TDP1, AlphaScreen DNA substrate cleavage | hit rate 0.28% among 350,000; note: % is set by controls: 0 for no effect and ±100 for the full control effect; nearly all actives have a fitted effect of over 40% in size
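Compounds were preincubated with Tdp1 (1 nM final) for 15 min at room temperature before substrate (15 nM final) started a 5 min reaction; beads (10 ug/ml final) were then added for 10 min before AlphaScreen detection.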
Pol iota inh – qHTS for Inhibitors of Polymerase Iota; DNA polymerase iota (Homo sapiens), Q9UNA4; Pol iota fluorescent replication assay, 10 min; Potency, µM (series often up to 115 µM), without a hit: at the highest dose activity, negative = inhibition, usual class: inhibitors; hit rate 1% among 390,000
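Fluorescent replication assay read twice, at 0 min and 10 min after adding 50 nM (final) substrate. Enzyme (10 nM) and compounds were first incubated 15 min at room temperature; enzyme-free buffer wells were negative controls.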
POLB inh – qHTS Assay for Inhibitors of DNA Polymerase Beta; Pol beta primer extension/strand displacement, fluorescence kinetic; AID 485314, 2010; Potency, µM (series often up to 114 µM), without a hit: at the top dose activity change, negative = inhibition, most hits filed as inhibitors; P06746; hit rate 1.3% among 340,000; note: % is set by controls: 0 for no effect and ±100 for the full control effect
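Curves were derived by four-parameter Hill fits of normalized qHTS data. The kinetic fluorescent primer-extension read was taken at 0 and 10 min after 50 nM substrate, following a 15 min room-temperature preincubation of 10 nM enzyme with compounds.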
PGK validate – qHTS for inhibitors of Phosphogylcerate Kinase: Hit Validation Screen; TbPGK coupled GAPDH assay, Kinase-Glo luminescence; shares compounds with Pol kappa inh; hit rate 79% among 500; Potency, µM (top dose mostly 57.5 µM), inactives show at the highest dose activity change, negative = inhibition, hits mostly inhibitors; note: % is set by controls: 0 for no effect and ±100 for the full control effect; nearly all actives have a fitted effect of over 65% in size
Target sequence (P07378 whole entry, looked up): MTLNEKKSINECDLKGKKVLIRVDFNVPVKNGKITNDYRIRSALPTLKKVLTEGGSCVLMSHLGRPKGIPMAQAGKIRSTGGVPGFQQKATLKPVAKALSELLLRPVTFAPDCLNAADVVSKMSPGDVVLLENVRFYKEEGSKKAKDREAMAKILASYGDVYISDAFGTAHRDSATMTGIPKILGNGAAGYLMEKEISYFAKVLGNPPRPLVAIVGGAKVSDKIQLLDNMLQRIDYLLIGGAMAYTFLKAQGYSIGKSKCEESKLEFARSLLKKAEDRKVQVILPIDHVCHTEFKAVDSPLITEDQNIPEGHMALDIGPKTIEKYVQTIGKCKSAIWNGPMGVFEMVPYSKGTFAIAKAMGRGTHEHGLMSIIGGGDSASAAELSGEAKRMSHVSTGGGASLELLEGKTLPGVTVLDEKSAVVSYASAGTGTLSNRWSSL
Pol iota confirm – qHTS for Inhibitors of Polymerase Iota: Confirmatory Assay for Cherry-picked Compounds. shares compounds with Pol kappa inh. Pol iota primer extension, TAMRA/BHQ fluorescence. Potency, µM, hits mostly inhibitors. hit rate 77% among 1,500. AID 720496, 2013
The depositor's hits bear a star; u = inconclusive; x = no result shown; [ ] = another dose, or the depositor's remark. This is a sample that favours compounds with a hit; in the whole collection about 2.4% have one here. Calls come from the whole dose curve; as a rule, active = well fitted curve in the direction sought with a large enough effect; inconclusive = small, poorly fitted or top-dose-only effect, or another doubt; inactive = no such curve, though single readings can be large; an effect the other way counts as inactive or inconclusive. Potency is the fitted concentration of half-maximal effect.

SMILES | Pol eta inh | Pol kappa inh | TDP1 inh | Pol iota inh | POLB inh | PGK validate | others
CCN(CC)c1ccc(C(=C2C=CC(=[N+](CC)CC)C=C2)c2ccc(N(CC)CC)cc2)cc1 | -17.3% | 6.1% | x | 2.4% | x | 16.3µM*
O=C(Nc1ccc(F)cc1F)c1cc(CN2CCOCC2)on1 | -14.4% | -5.8% | 1.9% | 21.6% | 3.4% | x
COc1ccc(NC(=O)/C(C#N)=C/c2ccc(Br)o2)cc1 | u | 79.4µM* | u | 22.4µM* | 10µM* | x | Pol iota confirm=u
Cn1c(SCC(=O)c2ccc3c(c2)Cc2ccccc2-3)nnc1-c1ccccc1 | 8.91µM* | -6.4% | -7.7% | u | u | x | Pol iota confirm=42.3*
O=C(O)c1ccc2c(c1)[C@@H]1C=CC[C@@H]1[C@H](c1ccccn1)N2 | 6.31µM* | 10µM* | x | 3.55µM* | x | 16.3µM*
CC(C)OCCCNC(=O)CSc1c2c(nc3ccc(Cl)cc13)CCCC2 | -5.9% | -8.5% | -2.3% | 21.9% | 18.1% | x
COc1ccc(CNC(=O)COC(=O)c2cc(-c3ccc(Cl)s3)nc3ccccc23)cc1 | -15.4% | 2.6% | -7.0% | -2.8% | -0.4% | x
Cc1ccc(-n2c(O)c(/C=N/n3cnnc3)c3ccccc3c2=O)cc1 | -4.1% | u | -1.0% | u | 33.3% | x
O=C(NNC(=O)c1cc(-c2ccncc2)nc2ccccc12)c1ccccc1O | -8.9% | -17.7% | -7.1% | u | x | x | Pol iota confirm=37.7*
O=C(NCc1ccco1)c1cc(-c2cccs2)nc2ccccc12 | u | -9.8% | 0.0% | -2.0% | 5.1% | x
c1ccc(C2=NNC(=NC3CC3)SC2)cc1 | -1.3% | -8.5%[60.1 µM] | -0.5% | u | 11.4% | 16.3µM*
CC(=O)c1ccc(-c2ccc(/C=C(/Sc3n[nH]c(C)n3)C(=O)O)o2)cc1 | 39.8µM* | u | -7.7% | u | u | x | Pol iota confirm=47.4*
CCc1ccc(NC(=O)CC2C(=O)N(c3ccc(Cl)cc3)C(=O)N2Cc2cccs2)cc1 (stereo not drawn) | -8.7% | -1.9% | 2.8% | 15.7% | -11.8% | x
C=C(C)C(=O)Nc1cccc(C2=NOC3(C2)C[C@@H](C(N)=O)N(C(=O)c2cc([N+](=O)[O-])cc([N+](=O)[O-])c2)C3)c1 (stereo partly drawn) | 20µM* | u | x | u | 14.1µM* | u
COCCn1c(SCC(=O)Nc2sc(C)c(C)c2C#N)nnc1-c1ccc(OC)cc1 | -8.4% | -6.6% | 5.1% | 4.4% | 0.3% | x
Cc1ccc(NS(=O)(=O)c2cc3c(cc2C)OCC(=O)N3)cc1C | x | x | 1.0% | x | x | x
Cn1c2ccccc2c(=O)c2ccc(C#Cc3ccccn3)cc21 | 28.2µM* | -19.5% | x | 31.6µM* | 25.1µM* | x | Pol iota confirm=u
O=C(c1ccccc1)c1ccc(O)c(O)c1O | 8.91µM* | 22.4µM* | x | 28.2µM* | x | 5.8µM*
CCOC(=O)N1CCC(NC(=O)c2ccc3c(c2)N(Cc2ccc(F)cc2)C(=O)c2ccccc2S3=O)CC1 (stereo not drawn) | -7.2% | -19.0% | 4.6% | -1.4% | 23.4% | x
COc1ccc(-n2ncc3c(NCCCOC(C)C)ncnc32)cc1 | -14.3% | -0.9%[60.1 µM] | 10.4% | -1.3% | 8.5% | x
O=C(NCc1nc2ccccc2[nH]1)c1ccc(S(=O)(=O)N2CCOCC2)cc1 | -9.2% | -12.8% | -3.1% | 4.4% | 3.4% | -3.3%
CCOC(=O)Cc1csc(NC(=O)c2sc3nc4cc(C)ccc4cc3c2N)n1 | u | -23.4% | 5.3% | -12.4% | -24.3% | x
O=C(Nc1ccc2oc(=O)ccc2c1)c1ccc(-c2cccc([N+](=O)[O-])c2)o1 | 31.6µM* | -8.7% | 0.0% | 47.2% | 2.82µM* | x | Pol iota confirm=21.2*
COc1cc2c(ccc3cc(OC)c(OC)c(O)c32)cc1O | 3.16µM* | 7.94µM* | x | u | 1.41µM* | 1.46µM*
CCCCCCCCCCCCCCCCCC(=O)OC[C@@H](O)[C@H]1OC[C@H](O)[C@H]1O | x | 0.5%[60.1 µM] | 4.3% | x | x | x
SMILES | Pol eta inh | Pol kappa inh | TDP1 inh | Pol iota inh | POLB inh | PGK validate | others
CCC[C@@H]1NC(=O)[C@@H](NC(C)=O)CSSC[C@@H](C(N)=O)NC(=O)CNC(=O)[C@H](Cc2c[nH]c3ccccc23)NC(=O)[C@H](CCCN=C(N)N)NC(=O)[C@H](Cc2ccc3ccccc3c2)NC(=O)[C@H](Cc2cnc[nH]2)NC(=O)[C@H](CCCN=C(N)N)NC1=O | x | 1.4%[60.1 µM] | 16.7% | x | x | x
O=C(C1CCCN(S(=O)(=O)c2cccc3nsnc23)C1)N1CCN(c2ccccc2)CC1 (stereo not drawn) | -15.8% | -11.1% | 4.7% | 18.8% | 6.6% | x
CCCS(=O)(=O)c1cnc(C2COc3ccccc3O2)nc1N (stereo not drawn) | -7.1% | -16.6% | x | -9.0% | 1.1% | 18.3µM*
CC1=NN(c2ccc(Br)cc2)C(=O)/C1=C/c1cccs1 | -6.6% | -7.3% | 7.7% | -17.3% | -8.9% | x
Cc1cc(NC(=O)c2cncc(Br)c2)ccc1NC(=O)c1cc2ccccc2o1 | 50.1µM* | -11.7% | x | u | u | x | Pol iota confirm=u
CNC(=O)C1CCC(Cn2c(=O)c3sccc3n(CC(=O)Nc3cc(C)cc(C)c3)c2=O)CC1 (stereo not drawn) | 3.4% | 5.6% | 9.7% | 2.9% | 2.4% | -27.7%
Cc1cc(C)c2nc(NC(=O)C3CC(=O)N(Cc4ccco4)C3)sc2c1 (stereo not drawn) | -3.6% | -8.4% | 5.3% | 75.3% | -1.1% | x
CC1CCN(S(=O)(=O)c2ccc3c(c2)CCN3C(=O)Nc2ccccc2Br)CC1 | x | 0.2% | 0.0% | 13.0% | 43.7% | x
O=C(Cc1nnc(-c2nc3ccccc3[nH]2)o1)Nc1cc(C(F)(F)F)ccc1Cl | x | x | 0.9% | x | x | x
O=[N+]([O-])c1ccc2nc(SCc3cn4cc(Cl)ccc4n3)[nH]c2c1 | 50.1µM* | -28.5% | -2.8% | 28.2µM* | 5.62µM* | x | Pol iota confirm=u
Cc1ccc2cccc(NC(=O)c3ccc(-c4cccc(Cl)c4Cl)o3)c2n1 | 6.8% | -1.5% | 0.6% | -10.3% | 19.5% | x
CCN(CC)CCC(c1ccc(N(C)C)cc1)c1c(OC)cc(OC)c2c1OC(=O)CC2c1ccc(N(C)C)cc1 (stereo not drawn) | x | 4.8% | 27.9% | 1.0% | x | x
CCCCOc1ccc(/C(O)=C2/C(=O)C(=O)N(CCCOC)C2c2ccncc2)cc1 (stereo not drawn) | 0.8% | -13.1% | -2.2% | 5.6% | 0.7% | x
CCc1ccc(C(=O)c2cn(CC(=O)Nc3cccc(C)c3C)c3nc(C)ccc3c2=O)cc1 | -4.2% | 10.1% | 0.0% | -7.8% | u | x

Screens: PubChem, National Center for Advancing Translational Sciences (NCATS)
